These results are taken from PubChem BioAssay (NCATS).

Records with an inconclusive call do not appear. Active and inactive are the calls of the source. Unless noted, how the calls were made is not given here.

A short description of test [1]: qHTS Assay for Identifying Gametocytocidal Compounds (AID 743244; active means well fitted curve in the direction sought with a large enough effect; further: potency means the concentration at half of the fitted maximal effect;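 on max response: on the % scale 0 is the no-effect control and ±100 the full control effect; actives lower the fluorescent signal which means gametocytes are killed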). The conditions noted are these: P. falciparum 3D7 stage III-V gametocytes, alamarBlue, 72 h; max response: stronger effect = lower value. Put shortly:
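Stage III–V gametocytes of P. falciparum 3D7 were seeded at 20,000 cells/well onto pre-dispensed compounds. After 72 h, 37 °C, 5% CO2, alamarBlue was added for another 24 h.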

Test [2] can be described thus: qHTS profiling for inhibitors of Plasmodium falciparum (DD2) proliferation (AID 743323). Particulars: lower = more inhibition; at 28.7 µM (top of the series) unless noted. In a few lines:
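Parasite proliferation measured via DNA-dye fluorescence, as uninfected erythrocytes lack DNA. Cultures at 0.3% parasitemia and 2.5% hematocrit incubated 72 h with compound; signal scaled between vehicle and 0.29 uM artemisinin wells.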

A short description of test [3]: qHTS profiling for inhibitors of Plasmodium falciparum (3D7) proliferation (AID 743322).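 Further: infected erythrocytes exposed to compound for 72 h before lysis; 100% = DMSO vehicle wells and 0% = 0.29 µM artemisinin.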 Particulars: P. falciparum 3D7 proliferation; at 28.7 µM (top of the series) unless noted. Put shortly:
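Parasite DNA was quantified by SYBR Green I fluorescence (ex 485, em 535 nm) after overnight lysis in saponin/Triton buffer at room temperature. Cultures at 0.3% parasitemia and 2.5% hematocrit were first exposed to compound for 72 h at 37 C; signals were normalised to artemisinin (0.29 uM) and vehicle wells.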
On the technique in general: Quantitative high-throughput screening tests each substance at several concentrations.

Take `COc1nc(C)cnc1NS(=O)(=O)c1cccnc1-c1ccc(-c2nnco2)cc1`: in test [1], the max response was 18.4% (inactive). Also, the activity, percent of control in test [2] is 88%.

As to `CN(C)CCN(C)C(=O)c1ccc(NC(=O)Nc2ccc(-c3nc(N4CCOCC4)c4ccn(CC(F)(F)F)c4n3)cc2)cc1`, the Potency in test [1] was 23.5 µM (active). Besides, the activity, percent of control in test [2] is 0.114%.

As to `O=C1CN2Cc3c(ccc(Cl)c3Cl)N=C2N1`, in test [2], the activity, percent of control worked out at 93.4%.

On to `CC(C)Oc1cc(Nc2nc(N[C@@H](C)c3ccc(F)cn3)ncc2Cl)[nH]n1`, for which the Potency in test [1] was 2.35 µM (active). Also, in test [2], the activity, percent of control turned out to be 5.44%.

Regarding `CC1=C[C@@H]2[C@@H]([C@@H](O)C[C@@]3(C)[C@H]2C[C@@H](C)[C@]3(O)C(=O)CO)[C@@]2(C)Cc3cnn(-c4ccccc4)c3C=C12`, the max response in test [1] was -28.3% (inactive). The activity, percent of control in test [2] was -0.0711%.

Consider `COc1ccc(CCN(C)CCCOc2ccc(S(=O)(=O)c3[nH]c4ccccc4c3C(C)C)cc2)cc1OC`, for which the remaining parasite growth % (stronger effect = lower value) in test [3] is -1%. The activity, percent of control in test [2] worked out at 1.03%.

Regarding `COc1cc([C@@H]2c3cc4c(cc3[C@@H](O[C@@H]3O[C@@H]5CO[C@@H](C)O[C@@H]5[C@H](O)[C@@H]3O)[C@H]3COC(=O)[C@H]23)OCO4)cc(OC)c1O`, the activity, percent of control in test [2] amounted to 47.3% [at 9.63 µM].

For `CC(=O)NCCC(=O)N[C@@H](CCC(N)=O)C(=O)N[C@@H](CO)C(=O)N[C@@H](CCC(N)=O)C(=O)N[C@@H](CCC(N)=O)C(=O)N[C@H](C(=O)N[C@@H](Cc1ccccc1)C(=O)N[C@]1(C)CCCCCCC=CCCC[C@@](C)(C(=O)N[C@@H](CCC(N)=O)C(=O)N[C@@H](CC(N)=O)C(N)=O)NC(=O)[C@H](CC(C)C)NC(=O)[C@H](CC(C)C)NC(=O)[C@@H](CCCNC(=N)N)NC(=O)[C@H](Cc2c[nH]c3ccccc23)NC(=O)[C@H](CC(C)C)NC(=O)[C@H](CC(N)=O)NC1=O)[C@H](C)O`, in test [2], the activity, percent of control turned out to be 68.3%.

Turning to `O=C(O)Cc1cccc(OCCCN(Cc2cccc(C(F)(F)F)c2Cl)CC(c2ccccc2)c2ccccc2)c1`, in test [1], the max response was 0.38% (inactive). The activity, percent of control in test [2] stood at 34.1%.

Turning to `CN(C)CCCNC(=O)c1ccc(-c2cc(O)c3ncccc3c2)cc1`, the Potency in test [1] was 2.96 µM (active). Further, the activity, percent of control in test [2] came to 5.19%.

In the case of `CO[C@@H]1C(N(C)C(=O)c2ccccc2)C[C@H]2O[C@]1(C)n1c3ccccc3c3c4c(c5c6ccccc6n2c5c31)C(=O)NC4=O` (stereo partly specified), the activity, percent of control in test [2] worked out at 103%.

As to `COc1cc2c(cc1OC)CC(=O)N(CCCN(C)C[C@H]1Cc3cc(OC)c(OC)cc31)CC2`, in test [1], the max response was -6.61% (inactive). Moreover, in test [2], the activity, percent of control was found to be 102%.

As for `COC(=O)Nc1ccc(-c2nc(N3CCOCC3)c3cnn(C4CCN(C(=O)OC)CC4)c3n2)cc1`, the max response in test [1] is 6.16% (inactive). The activity, percent of control in test [2] is 7.64%.

Turning to `CC(C)C[C@@H](C(=O)N[C@H](C(=O)OC1CCCC1)c1ccccc1)[C@H](O)C(=O)NO`, the activity, percent of control in test [2] turned out to be 9.3%.

For `CNC(=O)c1cc(Oc2ccc(NC(=O)Nc3ccc(Cl)c(C(F)(F)F)c3)c(F)c2)ccn1`, in test [1], the max response is 21.4% (inactive). Also, in test [2], the activity, percent of control is 5.46%.

`Cc1csc(-c2nnc(Nc3ccc(Oc4ncccc4-c4ccnc(N)n4)cc3)c3ccccc23)c1`: the max response in test [1] was 10.6% (inactive). For the same molecule, the activity, percent of control in test [2] is 85.6%.

For the molecule `CCC(=O)N1CCN(c2ccc(-n3c(=O)ccc4cnc5ccc(-c6cnc7ccccc7c6)cc5c43)cc2C(F)(F)F)CC1`, the Potency in test [1] is 5.26 µM (active). Further, the activity, percent of control in test [2] is 15.4%.

As for `CN1C(=O)C(Cc2c[nH]c3ccccc23)NC1=S` (stereo unspecified), the max response in test [1] was 15.9% (inactive). Moreover, in test [2], the activity, percent of control amounted to 91.5%.

For the molecule `Clc1ccc(COC(Cn2ccnc2)c2ccc(Cl)cc2Cl)c(Cl)c1` (stereo unspecified), the Potency in test [1] is 4.48 µM (active). In addition, in test [2], the activity, percent of control was -0.374%.

Consider `CN(C)CC[C@H](CSc1ccccc1)Nc1ccc(S(=O)(=O)NC(=O)c2ccc(N3CCN(Cc4ccccc4-c4ccc(Cl)cc4)CC3)cc2)cc1[N+](=O)[O-]`, for which, in test [2], the activity, percent of control worked out at 9.74%.

For the molecule `O=C(Nc1cccc(Cl)c1)Nc1ncc(CCNc2ncnc3ccsc23)s1`, the max response in test [1] was 5.02% (inactive). In test [2], the activity, percent of control was determined as 4.65%.

For `Cc1ccc(NC(=O)c2ccc(CN3CCN(C)CC3)cc2)cc1Nc1nc(-c2cccnc2)cs1`, in test [2], the activity, percent of control came out at 5.7%.

Take `C[C@@H](O[C@H]1OCCN(Cc2n[nH]c(=O)[nH]2)[C@@H]1c1ccc(F)cc1)c1cc(C(F)(F)F)cc(C(F)(F)F)c1`: the activity, percent of control in test [2] is 26.1%.

Take `O=C1NC(=O)C(c2cnc3ccccn23)=C1c1cn2c3c(cccc13)CN(C(=O)N1CCOCC1)CC2`: in test [3], the remaining parasite growth % (stronger effect = lower value) stood at 49.3%. In test [2], the activity, percent of control came out at 63.3%.

As to `CC(=O)Nc1cccc(-n2c(=O)n(C3CC3)c(=O)c3c(Nc4ccc(I)cc4F)n(C)c(=O)c(C)c32)c1`, the remaining parasite growth % (stronger effect = lower value) in test [3] was -2.85%. Further, in test [2], the activity, percent of control is -0.291%.

Consider `CCOC(=O)[C@@H](N)CCC(=O)N[C@@H](CSCc1ccccc1)C(=O)N[C@@H](C(=O)OCC)c1ccccc1`, for which, in test [2], the activity, percent of control was found to be 92%.

With `Cc1nn(Cc2ccccc2Cl)c(C)c1CN(C)CC(O)COc1ccc(Cl)cc1` (stereo unspecified), in test [2], the activity, percent of control is 18.1%.

As to `COc1c(C)cnc(Cn2cnc3c(Cl)nc(N)nc32)c1C`, the Potency in test [1] was 23.5 µM (active). The activity, percent of control in test [2] was 31.4%.

Consider `CCN(CC)CCCCNc1nc2cc(Cl)c(Cl)cc2nc1-c1ccc(-c2cccs2)s1`, for which the activity, percent of control in test [2] stood at 1.46%.

On to `CC(C)CNc1ccnc(NCc2csc(-c3ccccc3)n2)n1`, for which the activity, percent of control in test [2] was 6.76%.

Regarding `COc1ccc2nc3cc(Cl)ccc3c(Nc3cc(CN4CCCC4)c(O)c(CN4CCCC4)c3)c2n1`, the remaining parasite growth % (stronger effect = lower value) in test [3] was -1.29%. The activity, percent of control in test [2] is -0.214%.

As to `NC(=O)c1ccc(N(C(N)=O)c2c(F)cccc2F)nc1-c1ccc(F)cc1F`, in test [1], the max response is 15.2% (inactive). The activity, percent of control in test [2] came to 83.3%.

With `CCCCn1c(=O)n(Cc2ccccc2F)c(=O)c2[nH]c(Cc3ccc(NC(C)=O)cc3)nc21`, in test [1], the max response is 66.3% (inactive). Also, the activity, percent of control in test [2] stood at 63.7%.

`O=C1C(CCC(O)c2ccc(F)cc2)C(c2ccc(O)cc2)N1c1ccc(F)cc1` (stereo unspecified): the max response in test [1] was 8.66% (inactive). For the same molecule, in test [2], the activity, percent of control was determined as 83.7%.
